The target of the first test is T1, Aspartate--tRNA(Asp/Asn) ligase (Mycobacterium tuberculosis (strain ATCC 25618 / H37Rv)) (UniProt P9WFW3). Note: in the data most compounds retested in dose-response had high values.
T1 sequence (whole entry): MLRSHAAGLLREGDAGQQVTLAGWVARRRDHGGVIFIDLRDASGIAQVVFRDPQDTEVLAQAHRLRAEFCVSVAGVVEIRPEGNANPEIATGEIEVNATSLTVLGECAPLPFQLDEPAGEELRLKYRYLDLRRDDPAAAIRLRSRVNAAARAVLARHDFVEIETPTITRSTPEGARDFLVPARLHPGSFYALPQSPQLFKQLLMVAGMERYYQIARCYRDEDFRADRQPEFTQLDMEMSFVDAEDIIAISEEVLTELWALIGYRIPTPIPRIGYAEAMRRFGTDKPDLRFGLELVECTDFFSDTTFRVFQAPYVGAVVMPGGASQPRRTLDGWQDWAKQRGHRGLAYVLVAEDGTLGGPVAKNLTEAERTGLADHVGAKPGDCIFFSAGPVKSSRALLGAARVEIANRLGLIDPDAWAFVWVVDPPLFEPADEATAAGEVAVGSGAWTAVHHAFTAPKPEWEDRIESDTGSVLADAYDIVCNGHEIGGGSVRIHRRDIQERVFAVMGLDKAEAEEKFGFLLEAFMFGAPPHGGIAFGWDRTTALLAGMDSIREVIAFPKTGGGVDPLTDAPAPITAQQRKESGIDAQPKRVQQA
Description: Assay for Asp RNA synthetase-1 from Mycobacterium tuberculosis. Particulars: 30 µM. The format is functional. Set-up: scale not given: direction of the effect not stated beside the values.
Turning to `CNC(=O)c1ccc(C(=O)N2CCCC(n3cc(C)cn3)C2)cn1` (stereo not given), the Percent Effect was -5.95%.

As for `CC1CCc2nc(O)c(C(=O)NCc3cccc(F)c3)cc2C1` (stereo not given), the Percent Effect was determined as 1.04%.

On to `Cc1ncsc1C(=O)NC1CCN(Cc2ccc(C#N)cc2)CC1`, for which the Percent Effect amounted to 1.55%.

Take `Cc1cc(S(=O)(=O)N2CCc3ccc(F)cc32)cc(C(=O)O)c1C`: the Percent Effect turned out to be 2.1%.

In the case of `Cc1nn(C)cc1C(=O)Nc1cccc(CN2CCC(CO)CC2)c1`, the Percent Effect was 3.06%.

As to `Cc1cccc(-c2nc(CN3CCc4c(ncn4C)C3)no2)c1`, the Percent Effect was 1.91%.

Consider `CCOCC1CN(Cc2cnn(C)c2)Cc2nn(C)cc21` (stereo not given), for which the Percent Effect was -3.19%.

`COc1ccc(CN2CCn3c(CNS(C)(=O)=O)nnc3C2)cc1`: the Percent Effect was found to be 1.39%.

As for `CC(C)OCCCNC(=O)CS(=O)(=O)Cc1ccc(Cl)c(Cl)c1`, the Percent Effect is 5.22%.

Consider `CN(C)c1nc2c(c(N3CCC(O)CC3)n1)CN(CC1CCNC1)CC2` (stereo not given), for which the Percent Effect was found to be 3.47%.

Regarding `Cc1oc(-c2ccsc2)nc1CC(=O)NCCS(C)(=O)=O`, the Percent Effect was 12.7%.

Regarding `CC(C)COC(C)C(=O)NCc1cc(F)cc(F)c1` (stereo not given), the Percent Effect is -4.79%.

Consider `CC1=NN(c2ccc(C(=O)N3CCCC(n4ccnc4)C3)cc2)CC1` (stereo not given), for which the Percent Effect amounted to 1.08%.

As for `O=C(NC1CC1)c1ccc2ccc(N3CCN(CC4CC4)CC3)n2c1`, the Percent Effect is -1.8%.

With `COc1ccc2nnc(CCCC(=O)NCc3cccn3C)n2n1`, the Percent Effect was -1.89%.

As to `COc1cccc(N2CCN(Cc3ncc[nH]3)CC2=O)c1`, the Percent Effect turned out to be 0.446%.

Consider `O=C([C@H]1C[C@H]2OCC[C@H]2N(C(=O)C2CCOCC2)C1)N1CCCCO1`, for which the Percent Effect amounted to 0.757%.

With `Cc1ccc2c(n1)N(CCn1cccn1)CCN(C(=O)CC1CC1)C2`, the Percent Effect is -3.03%.

With `CCNC(=O)CCc1c(C)nc2cc(O)nn2c1C`, the Percent Effect amounted to 4.16%.

On to `Cc1ncsc1C(=O)N(C)Cc1cccc(Cl)c1`, for which the Percent Effect was -1.26%.

Consider `CC(=O)N1C[C@@H](c2ccsc2)[C@@H]2CN(Cc3ccccc3)CC[C@@H]21`, for which the Percent Effect was 2.13%.

On to `CN(CC(=O)N1CCCC1Cn1cccn1)C1CC1` (stereo not given), for which the Percent Effect is -2.14%.

For `CCn1cc(NC(=O)C2CCN(Cc3ccccc3C#N)CC2)cn1`, the Percent Effect stood at 1.7%.

In the case of `Cc1cnn(CC2CCCN2C(=O)c2cc(Cl)ccc2F)c1` (stereo not given), the Percent Effect was found to be 1.32%.

On to `O=S(=O)(N1CCCCC1)N1CCc2nc(C3CCNCC3)ncc2C1`, for which the Percent Effect was -1.74%.

As for `Cn1c(Nc2cn[nH]c2)c(C#N)c(=O)n(C)c1=O`, the Percent Effect was -0.24%.

`CC(=O)Nc1ccc(S(=O)(=O)NC(=O)CCC2CCCO2)cc1` (stereo not given): the Percent Effect is 2.52%.

Consider `Fc1cccc(-c2nc(CN3CCCCC3Cn3cncn3)co2)c1` (stereo not given), for which the Percent Effect stood at 0.0286%.

Consider `CN1CCOC(CNC(=O)CCCOCCc2ccccc2)C1` (stereo not given), for which the Percent Effect is -3.72%.

Take `Cc1ccc(C(=O)N2C[C@@H]3COC[C@]3(COc3cccnc3)C2)cn1`: the Percent Effect is 2.55%.

As to `COc1cccc(COCC(O)CN2CC(n3cccn3)C2)c1` (stereo not given), the Percent Effect was -2.41%.

Turning to `COc1cccc(S(=O)(=O)N2CCC(O)(CN(C)C)C2)c1` (stereo not given), the Percent Effect is -0.221%.

For the compound `CN(C)C(=O)CN1CCC2(CCN(Cc3nccs3)CC2)C1=O`, the Percent Effect came out at 7.45%.

Regarding `CN(Cc1cnn(C)c1)C(=O)NCc1nnc2n1CCC2`, the Percent Effect was -10.2%.

With `Cc1ccccc1C(=O)CN1C(=O)c2ccccc2CS1(=O)=O`, the Percent Effect was 0.881%.

In the case of `c1ccc2cc(OCCN3CCn4c(nnc4C4CC4)C3)ccc2c1`, the Percent Effect worked out at 3.95%.

As for `CC(C)C(Sc1nnnn1C1CC1)C(=O)NCc1cccnc1` (stereo not given), the Percent Effect was -3.1%.

For the compound `COc1ncccc1C(=O)Nc1nc2c(s1)CN(S(=O)(=O)C1CC1)CC2`, the Percent Effect was -4.8%.

Regarding `Cc1noc(CN2CCOC(CN(C)C)C2)n1` (stereo not given), the Percent Effect was -7.81%.

Consider `CNS(=O)(=O)c1cccc(CNC(=O)c2c(C)nn(C)c2C)c1`, for which the Percent Effect is -4.44%.

The next test has as its target Shiga toxin 2 (Escherichia coli O157:H7) (UniProt P09385+P09386). Description: E. coli 0.157:H7 Shiga Toxin SOP - stx2 screening assay. Further details: scale not given: direction of the effect not stated beside the values. The format is functional. Particulars: 30 µM.
For `CNC(=O)c1ccc(C(=O)N2CCCC(n3cc(C)cn3)C2)cn1` (stereo not given), the Percent Effect was -41.9%.

`CC1CCc2nc(O)c(C(=O)NCc3cccc(F)c3)cc2C1` (stereo not given): the Percent Effect is -8.04%.

With `Cc1ncsc1C(=O)NC1CCN(Cc2ccc(C#N)cc2)CC1`, the Percent Effect was -28.6%.

For the compound `Cc1cc(S(=O)(=O)N2CCc3ccc(F)cc32)cc(C(=O)O)c1C`, the Percent Effect was -5.86%.

As for `Cc1nn(C)cc1C(=O)Nc1cccc(CN2CCC(CO)CC2)c1`, the Percent Effect was -101%.

As for `Cc1cccc(-c2nc(CN3CCc4c(ncn4C)C3)no2)c1`, the Percent Effect turned out to be 4.04%.

Consider `CCOCC1CN(Cc2cnn(C)c2)Cc2nn(C)cc21` (stereo not given), for which the Percent Effect is -11.8%.

Consider `COc1ccc(CN2CCn3c(CNS(C)(=O)=O)nnc3C2)cc1`, for which the Percent Effect was -6.04%.

Turning to `CC(C)OCCCNC(=O)CS(=O)(=O)Cc1ccc(Cl)c(Cl)c1`, the Percent Effect is 30.4%.

In the case of `CN(C)c1nc2c(c(N3CCC(O)CC3)n1)CN(CC1CCNC1)CC2` (stereo not given), the Percent Effect is -11.1%.

As to `Cc1oc(-c2ccsc2)nc1CC(=O)NCCS(C)(=O)=O`, the Percent Effect is -25.4%.

Turning to `CC(C)COC(C)C(=O)NCc1cc(F)cc(F)c1` (stereo not given), the Percent Effect worked out at 27.6%.

With `CC1=NN(c2ccc(C(=O)N3CCCC(n4ccnc4)C3)cc2)CC1` (stereo not given), the Percent Effect was -30.6%.

For the compound `O=C(NC1CC1)c1ccc2ccc(N3CCN(CC4CC4)CC3)n2c1`, the Percent Effect was -80.6%.

Take `COc1ccc2nnc(CCCC(=O)NCc3cccn3C)n2n1`: the Percent Effect was -44.7%.

Regarding `COc1cccc(N2CCN(Cc3ncc[nH]3)CC2=O)c1`, the Percent Effect is -4.16%.

In the case of `O=C([C@H]1C[C@H]2OCC[C@H]2N(C(=O)C2CCOCC2)C1)N1CCCCO1`, the Percent Effect was -26.6%.

Consider `Cc1ccc2c(n1)N(CCn1cccn1)CCN(C(=O)CC1CC1)C2`, for which the Percent Effect amounted to 2.2%.

For the compound `CCNC(=O)CCc1c(C)nc2cc(O)nn2c1C`, the Percent Effect is -21.5%.

For the compound `Cc1ncsc1C(=O)N(C)Cc1cccc(Cl)c1`, the Percent Effect was 17.9%.

`CC(=O)N1C[C@@H](c2ccsc2)[C@@H]2CN(Cc3ccccc3)CC[C@@H]21`: the Percent Effect was -20.6%.

Take `CN(CC(=O)N1CCCC1Cn1cccn1)C1CC1` (stereo not given): the Percent Effect came out at 12.6%.

In the case of `CCn1cc(NC(=O)C2CCN(Cc3ccccc3C#N)CC2)cn1`, the Percent Effect is -53.9%.

As for `Cc1cnn(CC2CCCN2C(=O)c2cc(Cl)ccc2F)c1` (stereo not given), the Percent Effect was -18.5%.

Regarding `O=S(=O)(N1CCCCC1)N1CCc2nc(C3CCNCC3)ncc2C1`, the Percent Effect came out at 13.4%.

Regarding `Cn1c(Nc2cn[nH]c2)c(C#N)c(=O)n(C)c1=O`, the Percent Effect was -19.1%.

Regarding `CC(=O)Nc1ccc(S(=O)(=O)NC(=O)CCC2CCCO2)cc1` (stereo not given), the Percent Effect was -2.77%.

As for `Fc1cccc(-c2nc(CN3CCCCC3Cn3cncn3)co2)c1` (stereo not given), the Percent Effect was determined as 14.4%.

Regarding `CN1CCOC(CNC(=O)CCCOCCc2ccccc2)C1` (stereo not given), the Percent Effect is 1.69%.

As for `Cc1ccc(C(=O)N2C[C@@H]3COC[C@]3(COc3cccnc3)C2)cn1`, the Percent Effect was -13.2%.

As to `COc1cccc(COCC(O)CN2CC(n3cccn3)C2)c1` (stereo not given), the Percent Effect came to 16.5%.

Regarding `COc1cccc(S(=O)(=O)N2CCC(O)(CN(C)C)C2)c1` (stereo not given), the Percent Effect stood at 11.2%.

Take `CN(C)C(=O)CN1CCC2(CCN(Cc3nccs3)CC2)C1=O`: the Percent Effect is -16.7%.

In the case of `CN(Cc1cnn(C)c1)C(=O)NCc1nnc2n1CCC2`, the Percent Effect turned out to be 4.62%.

Regarding `Cc1ccccc1C(=O)CN1C(=O)c2ccccc2CS1(=O)=O`, the Percent Effect is -11.1%.

Turning to `c1ccc2cc(OCCN3CCn4c(nnc4C4CC4)C3)ccc2c1`, the Percent Effect was -16.6%.

Regarding `CC(C)C(Sc1nnnn1C1CC1)C(=O)NCc1cccnc1` (stereo not given), the Percent Effect was -4.91%.

For the compound `COc1ncccc1C(=O)Nc1nc2c(s1)CN(S(=O)(=O)C1CC1)CC2`, the Percent Effect is -20%.

Regarding `Cc1noc(CN2CCOC(CN(C)C)C2)n1` (stereo not given), the Percent Effect is -10.9%.

As for `CNS(=O)(=O)c1cccc(CNC(=O)c2c(C)nn(C)c2C)c1`, the Percent Effect was 8.19%.

The record behind these values is ChEMBL document CHEMBL3988442, “University of Dundee, Small-Polar-MMV Screening Library” (2021).
